Several values for one entry are separate records, joined by “and”; a condition that tells them apart may be missing. Equal entries are not always repeated. Results filed as inconclusive are left out. Activity calls are given as the source filed them. The call rests on the fitted dose curve; in most records, active means well fitted inhibition curve with a large enough effect; inconclusive means small, poorly fitted or top-dose-only effect; inactive means flat fitted curve, though single readings scatter.
What was measured:
CRL-7250 = normal cell line; test: Cytotoxic Profiling of Annotated Libraries Using Quantitative High-Throughput Screening (AID 1296008); conditions: Five cell lines viability, CellTiter-Glo ATP luminescence, 48-72 h; max response: active compounds read low; on max response: on the % scale 0 is the no-effect control and ±100 the full control effect
Outline: (§1)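 Cytotoxicity was measured as CellTiter-Glo ATP luminescence, read after 10 min at room temperature. Compound treatment of the cells lasted 48 or 72 hr at 37 degrees Celsius in a qHTS format.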

HaCat [1] = test: as above; conditions: Five cell lines viability, CellTiter-Glo ATP luminescence, 48-72 h; max response: active compounds read low
Outline: as §1

KB-3-1 = test: as above; conditions: Five cell lines viability, CellTiter-Glo ATP luminescence, 48-72 h; max response: active compounds read low
Outline: as §1

NIH3T3 = test: as above; conditions: Five cell lines viability, CellTiter-Glo ATP luminescence, 48-72 h; max response: active compounds read low
Outline: as §1

HACAT [2] = test: qHTS assay to identify novel small-molecules to repurpose for Merkel cell carcinoma treatment (AID 1296009); conditions: MCC and control cell lines, CellTiter-Glo viability, 72 h; at 44.8 µM (top of the series) unless noted
Outline: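 Cell viability measured by CellTiter-Glo following 72 hr compound treatment at 37 degree celsius, with NPC and MIPE libraries tested in 8- and 11-point concentration series.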

Measured: max response
Further: nearly all actives have a fitted effect of over 60% in size.

Cc1cc(F)ccc1-c1nc(NCCN=C(N)NC#N)nc2c1ccc(=O)n2-c1c(F)cccc1F
inactive: CRL-7250 1.44% | HaCat [1] 4.96% | KB-3-1 0.209% | NIH3T3 4.3%

C[C@@H]1C[C@H](C)CN(CCC(=O)Nc2ccc(Br)cc2)C1
inactive: CRL-7250 -5.34% | HaCat [1] -4.42% | KB-3-1 -13.7% | NIH3T3 -17.9%

COc1cc2c(cc1OCCCN1CCCC1)N=C(N)C21CCC1
inactive: CRL-7250 -5.27% | HaCat [1] 2.83% | KB-3-1 0.253% | NIH3T3 inactive; activator

O=C(NCC1(N2CCN(c3ccccc3)CC2)CCOCC1)c1cccnc1Sc1ccccc1
inactive: CRL-7250 | HaCat [1] -2.8% | KB-3-1 1.24% | NIH3T3

Cn1cc(-c2ccc(F)c(C(F)(F)F)c2)nc1C1CCN(c2ncnc3[nH]ncc23)CC1
inactive: CRL-7250 -0.425% | HaCat [1] -21.3% | KB-3-1 0.816% | NIH3T3 1.5% and -4.9%

CCOC(=O)CCNc1cc(N2CCc3ccccc3CC2)nc(-c2cccnc2)n1
inactive: CRL-7250 | HaCat [1] | KB-3-1 | NIH3T3 | HACAT [2]

O=C(NCC1CCN(Cc2cccc(Cl)c2)CC1)[C@@H]1CCCN(c2ncnc3c2nc2n3CCCC2)C1
inactive: CRL-7250 4.3% | HaCat [1] | KB-3-1 -6.02% | NIH3T3 | HACAT [2]

Source: PubChem BioAssay (NCATS)
